# The panel holds about 79,000 compounds, 15% with a hit somewhere; the sample as a whole holds those more often. Values without a mark were called inactive. Active and inactive are the calls of the source. Cut-off read from the data, not from the text of the source: active = growth inhibition above about 70%; inactive = the rest.
# What was measured:
# [1] = NCI Yeast Anticancer Drug Screen. Data for the rad52 strain (AID 147);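 note: 0% = growth of vehicle-treated control cultures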; conditions: S. cerevisiae rad52 mutant growth inhibition, stronger effect = higher value
# Procedure, shortened: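 DNA repair-defective yeast; compound exposure; growth scored against vehicle controls.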
# [2] = NCI Yeast Anticancer Drug Screen. Data for the wt1 strain (AID 149);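 note: 0% = growth of vehicle-treated wt1 cultures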; conditions: S. cerevisiae wt1 strain (SPY 50644) growth inhibition, stronger effect = higher value
# Procedure, shortened: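 Measured: growth of wt1 yeast under compound versus vehicle treatment, reported as inhibition.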
# [3] = NCI Yeast Anticancer Drug Screen. Data for the rad50EPP+ strain (AID 151);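 note: 0% = growth of vehicle-treated control cultures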; conditions: S. cerevisiae rad50 mutant strain, stronger effect = higher value
# Procedure, shortened: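 rad50EPP+ yeast treated with test compounds. Readout: growth vs vehicle control.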
# [4] = NCI Yeast Anticancer Drug Screen. Data for the rad50 strain (AID 155);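 note: 0% = growth of vehicle-only cultures of the same strain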; conditions: S. cerevisiae rad50 strain growth inhibition, stronger effect = higher value
# Procedure, shortened: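 Growth of the mutant yeast was measured after compound exposure and referenced to vehicle-treated cultures.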
# [5] = NCI Yeast Anticancer Drug Screen. Data for the mec2-1 strain (AID 157); conditions: S. cerevisiae mec2-1 strain, stronger effect = higher value
# Procedure, shortened: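 Growth inhibition is read against vehicle-treated controls after compound exposure of the mec2-1 yeast strain, which is defective in DNA damage repair or cell cycle control.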
# [6] = NCI Yeast Anticancer Drug Screen. Data for the rad14 strain (AID 159);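 note: 0% = growth of vehicle-treated control cultures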; conditions: S. cerevisiae rad14 strain growth inhibition, stronger effect = higher value
# Procedure, shortened: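 Here, inhibition of yeast growth was measured after compound exposure, using a strain with a genetic defect in DNA damage repair and vehicle-treated cultures as the reference.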
# [7] = NCI Yeast Anticancer Drug Screen. Data for the sgs1 mgt1 strain (AID 161);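 note: 0% = growth of cultures given vehicle only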; conditions: S. cerevisiae sgs1 mgt1 strain, stronger effect = higher value
# Procedure, shortened: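 Growth of a repair-deficient yeast mutant was monitored after compound treatment and expressed as inhibition relative to vehicle-treated cultures.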
# [8] = NCI Yeast Anticancer Drug Screen. Data for the CLN2oe strain (AID 163);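 note: 0% = growth of vehicle-only control cultures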; conditions: S. cerevisiae CLN2oe strain, stronger effect = higher value
# Procedure, shortened: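 Compound-treated yeast; growth vs vehicle ctrl = % inhibition. Genetically altered strain (cell-cycle control).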
# [9] = NCI Yeast Anticancer Drug Screen. Data for the cln2 rad14 strain (AID 165);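 note: 0% = growth equal to vehicle treated cultures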; conditions: S. cerevisiae cln2 rad14 strain, stronger effect = higher value
# Procedure, shortened: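 Growth inhibition, relative to vehicle-treated controls, is the read-out. The test organism is a yeast strain with defined genetic alterations, cln2 rad14.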
# [10] = NCI Yeast Anticancer Drug Screen. Data for the bub3 strain (AID 167); conditions: S. cerevisiae bub3 mutant strain, stronger effect = higher value
# Procedure, shortened: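 Whole-cell yeast assay. The mutant strain was incubated with compounds, and growth inhibition was determined by comparison with vehicle-treated cells.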
# [11] = NCI Yeast Anticancer Drug Screen. Data for the wt2 strain (AID 169);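 note: 0% = growth of vehicle-treated yeast cultures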; conditions: S. cerevisiae wt2 strain growth inhibition, stronger effect = higher value
# Procedure, shortened: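 Compound exposure of yeast; growth compared with vehicle controls; inhibition reported.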
# [12] = NCI Yeast Anticancer Drug Screen. Data for the mlh1 strain (AID 171);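 note: 0% = growth of vehicle-treated control cultures of the same strain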; conditions: S. cerevisiae mlh1 strain growth inhibition, stronger effect = higher value
# Procedure, shortened: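 Compounds are applied to a genetically altered yeast strain, and its growth is compared with that of vehicle-treated cultures to give percent inhibition.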
# [13] = NCI Yeast Anticancer Drug Screen. Data for the sgs1 strain (AID 173);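 note: 0% = growth of vehicle-only control cultures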; conditions: S. cerevisiae sgs1 mutant, stronger effect = higher value
# Procedure, shortened: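 Compounds applied to genetically altered yeast; growth compared with vehicle-treated cultures to give % inhibition.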
# [14] = NCI Yeast Anticancer Drug Screen. Data for the mlh1 rad18 strain (AID 175); conditions: S. cerevisiae mlh1 rad18 strain growth inhibition, stronger effect = higher value
# Procedure, shortened: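 Cells of a genetically altered yeast strain, deficient in DNA damage repair, were treated with compound. Their growth was then compared with that of vehicle-treated cultures to give inhibition.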
# [15] = NCI Yeast Anticancer Drug Screen. Data for the rad18 strain (AID 177); conditions: S. cerevisiae rad18 mutant growth inhibition, stronger effect = higher value
# Procedure, shortened: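 Compounds are applied to a repair-deficient yeast strain, and growth is compared with that of vehicle-treated cultures to give percent inhibition.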
# [16] = at 5.0 µM (retest, dose inferred, filed as 0.5)
# [17] = at 50.0 µM (retest, dose inferred, filed as 5.0)
structure (smiles),measurement,setting,value
CC(=O)C1=C(C)O/C(=C/c2cccc(Cl)c2)C1=O,growth inhibition,[1]; at 1.2 µM,14%
same,growth inhibition,[1]; at 3.7 µM,36%
same,growth inhibition,[1]; at 11.0 µM,27%
same,growth inhibition,[1]; at 33.0 µM,36%
same,growth inhibition,[1]; at 100.0 µM,99% (active)
same,growth inhibition,[2]; at 1.2 µM,-7%
same,growth inhibition,[2]; at 3.7 µM,2%
same,growth inhibition,[2]; at 11.0 µM,2%
same,growth inhibition,[2]; at 33.0 µM,-2%
same,growth inhibition,[2]; at 100.0 µM,25%
same,growth inhibition,[3]; at 1.2 µM,16%
same,growth inhibition,[3]; at 3.7 µM,25%
same,growth inhibition,[3]; at 11.0 µM,22%
same,growth inhibition,[3]; at 33.0 µM,32%
same,growth inhibition,[3]; at 100.0 µM,88% (active)
same,growth inhibition,[4]; at 1.2 µM,-4%
same,growth inhibition,[4]; at 3.7 µM,19%
same,growth inhibition,[4]; [16],-1%
same,growth inhibition,[4]; at 11.0 µM,21%
same,growth inhibition,[4]; at 33.0 µM,18%
same,growth inhibition,[4]; [17],59%
same,growth inhibition,[4]; at 50.0 µM,52.7%
same,growth inhibition,[4]; at 100.0 µM,96% (active)
same,growth inhibition,[5]; at 1.2 µM,-9%
same,growth inhibition,[5]; at 3.7 µM,2%
same,growth inhibition,[5]; [16],2%
same,growth inhibition,[5]; at 11.0 µM,0%
same,growth inhibition,[5]; at 33.0 µM,7%
same,growth inhibition,[5]; [17],68%
same,growth inhibition,[5]; at 50.0 µM,71% (active)
same,growth inhibition,[5]; at 100.0 µM,96% (active)
same,growth inhibition,[6]; at 1.2 µM,7%
same,growth inhibition,[6]; at 3.7 µM,0%
same,growth inhibition,[6]; at 11.0 µM,6%
same,growth inhibition,[6]; at 33.0 µM,10%
same,growth inhibition,[6]; at 100.0 µM,28%
same,growth inhibition,[7]; [16],10%
same,growth inhibition,[7]; [17],60%
same,growth inhibition,[7]; at 50.0 µM,10.7%
same,growth inhibition,[8]; at 1.2 µM,5%
same,growth inhibition,[8]; at 3.7 µM,5%
same,growth inhibition,[8]; at 11.0 µM,15%
same,growth inhibition,[8]; at 33.0 µM,29%
same,growth inhibition,[8]; at 100.0 µM,98% (active)
same,growth inhibition,[9]; [16],6%
same,growth inhibition,[9]; [17],12%
same,growth inhibition,[9]; at 50.0 µM,-1.45%
same,growth inhibition,[10]; at 1.2 µM,0%
same,growth inhibition,[10]; at 3.7 µM,12%
same,growth inhibition,[10]; [16],5%
same,growth inhibition,[10]; at 11.0 µM,18%
same,growth inhibition,[10]; at 33.0 µM,26%
same,growth inhibition,[10]; [17],47%
same,growth inhibition,[10]; at 50.0 µM,-8%
same,growth inhibition,[10]; at 100.0 µM,91% (active)
same,growth inhibition,[11]; at 1.2 µM,-12%
same,growth inhibition,[11]; at 3.7 µM,6%
same,growth inhibition,[11]; at 11.0 µM,16%
same,growth inhibition,[11]; at 33.0 µM,71% (active)
same,growth inhibition,[11]; at 100.0 µM,91% (active)
same,growth inhibition,[12]; at 1.2 µM,-3%
same,growth inhibition,[12]; at 3.7 µM,-4%
same,growth inhibition,[12]; at 11.0 µM,4%
same,growth inhibition,[12]; at 33.0 µM,9%
same,growth inhibition,[12]; at 100.0 µM,75% (active)
same,growth inhibition,[13]; at 1.2 µM,2%
same,growth inhibition,[13]; at 3.7 µM,36%
same,growth inhibition,[13]; at 11.0 µM,29%
same,growth inhibition,[13]; at 33.0 µM,39%
same,growth inhibition,[13]; at 100.0 µM,95% (active)
same,growth inhibition,[14]; [16],9%
same,growth inhibition,[14]; [17],88% (active)
same,growth inhibition,[14]; at 50.0 µM,91.3% (active)
same,growth inhibition,[15]; at 1.2 µM,-7%
same,growth inhibition,[15]; at 3.7 µM,16%
same,growth inhibition,[15]; at 11.0 µM,13%
same,growth inhibition,[15]; at 33.0 µM,28%
same,growth inhibition,[15]; at 100.0 µM,99% (active)
N#C/C(=C1C=C/C(=N/O)c2ccccc2/1)c1ccccc1,growth inhibition,[1]; at 1.2 µM,-1%
same,growth inhibition,[1]; at 3.7 µM,-1%
same,growth inhibition,[1]; at 11.0 µM,1%
same,growth inhibition,[1]; at 33.0 µM,84% (active)
same,growth inhibition,[1]; at 100.0 µM,71% (active)
same,growth inhibition,[2]; at 1.2 µM,-3%
same,growth inhibition,[2]; at 3.7 µM,-4%
same,growth inhibition,[2]; at 11.0 µM,-6%
same,growth inhibition,[2]; at 33.0 µM,53%
same,growth inhibition,[2]; at 100.0 µM,56%
same,growth inhibition,[3]; at 1.2 µM,7%
same,growth inhibition,[3]; at 3.7 µM,13%
same,growth inhibition,[3]; at 11.0 µM,16%
same,growth inhibition,[3]; at 33.0 µM,36%
same,growth inhibition,[3]; at 100.0 µM,35%
same,growth inhibition,[4]; at 1.2 µM,2%
same,growth inhibition,[4]; at 3.7 µM,1%
same,growth inhibition,[4]; [16],47%
same,growth inhibition,[4]; at 11.0 µM,4%
same,growth inhibition,[4]; at 33.0 µM,92% (active)
same,growth inhibition,[4]; [17],97% (active)
same,growth inhibition,[4]; at 50.0 µM,96.6% (active)
same,growth inhibition,[4]; at 100.0 µM,87% (active)
same,growth inhibition,[5]; at 1.2 µM,-3%
same,growth inhibition,[5]; at 3.7 µM,-8%
same,growth inhibition,[5]; [16],24%
same,growth inhibition,[5]; at 11.0 µM,-8%
same,growth inhibition,[5]; at 33.0 µM,52%
same,growth inhibition,[5]; [17],97% (active)
same,growth inhibition,[5]; at 50.0 µM,98% (active)
same,growth inhibition,[5]; at 100.0 µM,49%
same,growth inhibition,[6]; at 1.2 µM,-3%
same,growth inhibition,[6]; at 3.7 µM,-6%
same,growth inhibition,[6]; at 11.0 µM,-3%
same,growth inhibition,[6]; at 33.0 µM,55%
same,growth inhibition,[6]; at 100.0 µM,71% (active)
same,growth inhibition,[7]; [16],60%
same,growth inhibition,[7]; [17],97% (active)
same,growth inhibition,[7]; at 50.0 µM,96.6% (active)
same,growth inhibition,[8]; at 1.2 µM,-5%
same,growth inhibition,[8]; at 3.7 µM,-6%
same,growth inhibition,[8]; at 11.0 µM,-6%
same,growth inhibition,[8]; at 33.0 µM,49%
same,growth inhibition,[8]; at 100.0 µM,62%
same,growth inhibition,[9]; [16],8%
same,growth inhibition,[9]; [17],97% (active)
same,growth inhibition,[9]; at 50.0 µM,95.8% (active)
same,growth inhibition,[10]; at 1.2 µM,-6%
same,growth inhibition,[10]; at 3.7 µM,-10%
same,growth inhibition,[10]; [16],49%
same,growth inhibition,[10]; at 11.0 µM,-8%
same,growth inhibition,[10]; at 33.0 µM,42%
same,growth inhibition,[10]; [17],95% (active)
same,growth inhibition,[10]; at 50.0 µM,97.7% (active)
same,growth inhibition,[10]; at 100.0 µM,50%
same,growth inhibition,[11]; at 1.2 µM,-4%
same,growth inhibition,[11]; at 3.7 µM,-5%
same,growth inhibition,[11]; at 11.0 µM,-4%
same,growth inhibition,[11]; at 33.0 µM,49%
same,growth inhibition,[11]; at 100.0 µM,36%
